We go through 22 molecules from PubChem BioAssay (EPA / NIEHS).

Assay [1] is described as follows: CCTE_Shafer_MEA_dev_network_spike_number: CCTE's Neural Network Formation Assay for Number of Network Spikes, Shafer Lab (AID 2284048).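 Further: synchronized bursts across electrodes counted on days 5 7 9 12 and integrated as AUC.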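 On AC50: fit as a loss of signal meaning fewer network spikes than DMSO.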 In short, it runs like this: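 Number of network spikes (coordinated firing across electrodes) recorded on days 5, 7, 9 and 12 and summarised as area under the curve. Rat cortical cultures on MEA, continuous compound exposure with full medium/treatment exchange at DIV 5 and 9.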

Assay [2] can be described thus: CCTE_Shafer_MEA_dev_network_spike_peak: CCTE's Neural Network Formation Assay for Mean Number of Electrodes in Network Spike, Shafer Lab (AID 2284049).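 On AC50: fitted for loss of signal meaning fewer electrodes in network spikes than DMSO.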 In short, it runs like this:
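Rat cortical primary culture, 1.5 x 10^5 cells/well, 48-well MEA (16 electrodes/well). Dosing day 0 through DIV 12, full media/compound exchange DIV 5, 9. AxIS adaptive spike detection; AUC over days 5/7/9/12; loss-of-signal vs DMSO.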

Assay [3] can be described thus: CCTE_Shafer_MEA_dev_spike_duration_mean: CCTE's Neural Network Formation Assay for Mean Spike Duration, Shafer Lab (AID 2284051).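 Further: mean network spike duration pooled as area under curve over DIV 5 to 12 recordings.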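 On AC50: potency for a decrease in mean network spike duration versus DMSO.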 A digest of the protocol:
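Readout is the average length of network spikes, clustered firing across electrodes, summed over DIV 5, 7, 9 and 12 as area under the curve. Neurons from rat cortex developed networks on MEA plates under continuous 12-day exposure.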

Assay [4] is described as follows: CCTE_Shafer_MEA_dev_network_spike_duration_std: CCTE's Neural Network Formation Assay for Standard Deviation of Network Spike Duration, Shafer Lab (AID 2284052).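 Further: hits are decreases in network spike duration SD versus DMSO vehicle.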 In short, it runs like this: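 Read-out is the trapezoidal area-under-the-curve across recordings made on days 5, 7, 9 and 12, fitted in the negative direction against DMSO baseline. Neurons were primary rat cortical cells treated from day 0, with treatment renewed at each feed.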

Assay [5] is described as follows: CCTE_Shafer_MEA_dev_per_network_spike_spike_number_mean: CCTE's Neural Network Formation Assay for Mean Number of Spikes in a Network Spike, Shafer Lab (AID 2284053).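 On AC50: fitted as decrease in spikes per network spike relative to DMSO.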 In short, it runs like this:
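Continuous twelve-day exposure of developing rat cortical networks grown over 16 microelectrodes per well; spontaneous firing is captured at four time points, and the per-network-spike spike number is integrated over development by trapezoidal AUC.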

Assay [6] in a line: CCTE_Shafer_MEA_dev_per_network_spike_spike_percent: CCTE's Neural Network Formation Assay for Percent of Spikes in a Network Spike, Shafer Lab (AID 2284054). A digest of the protocol: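 Metric: fraction of spikes falling in a 0.05 s window at network-spike peaks. Recordings were made on days 5, 7, 9 and 12 and collapsed by trapezoidal AUC. Cultures were rat cortical neurons on MEA plates, dosed continuously from plating, re-dosed at media changes.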

In assay [7] the test system is DIO2 (gene 1734). Description: CCTE_GLTED_hDIO2: CCTE's human Deiodinase 2 (DIO2) Inhibition Assay, Great Lakes Toxicology and Ecology Division (GLTED) Lab (AID 2284050; active means hit-call score of the fitted dose curve at least 0.9, where 1 is the maximum). A digest of the protocol: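 Inhibition is judged by reduced iodide release: uninhibited human DIO2 frees iodide from substrate over 3 h, measured afterward by Sandell-Kolthoff colorimetry. Iodinated chemicals or nitrite, iron and thiocyanate may interfere.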

Assay [8] concerns DIO3 (gene 1735). The assay is described as follows: CCTE_GLTED_hDIO3: CCTE's human Deiodinase 3 (DIO3) Inhibition Assay, Great Lakes Toxicology and Ecology Division (GLTED) Lab (AID 2284055; active means hit-call score of the fitted dose curve at least 0.9, where 1 is the maximum;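 further: potency is for inhibition seen as loss of released iodide signal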). A digest of the protocol: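 Human type 3 deiodinase, expressed via adenovirus system, was exposed to test chemicals for 3 hours in a cell-free format. Released iodide was then determined spectrophotometrically by Sandell-Kolthoff; plates ran in triplicate.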

A short description of assay [9]: CCTE_Shafer_MEA_dev_LDH: CCTE's Lactate Dehydrogenase Assay for Cytotoxicity in the Neural Network Formation Assay, Shafer Lab (AID 2284068; active means hit-call score of the fitted dose curve at least 0.9, where 1 is the maximum;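 further: exposure for twelve days from plating with re-dosing on DIV 5 and 9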). In short, it runs like this:
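Cytotoxicity companion to network-formation recordings: rat cortical neurons received compound over 12 days of development, re-dosed at DIV 5 and 9 feeds. Viability was inferred from LDH enzyme activity relative to DMSO.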

A short description of assay [10]: UKN5_HCS_SBAD2_cell_viability: Viability Assessment in the University of Konstanz (UKN) Leist Lab Neurite Outgrowth Assay in human iPSC-derived immature Dorsal Root Ganglia Neurons (UKN5) (AID 2284056). As to the method:
UKN5_HCS_SBAD2 is a cell-based, multiplexed-readout assay screening for neurite outgrowth and cell viability that uses SBAD2 (peripheral neurons differentiated from iPSC), a human peripheral nervous system cell line, with measurements taken at […] after chemical dosing in a microplate: 96-well plate. UKN5, also referred to as PeriTox, is an assay that uses human iPSC line SBAD2 as a model of peripheral neurons. Following 24 hr chemical exposures in multi-well plates, neurite area is evaluated as a marker of neurite outgrowth using high-content imaging of cells stained with calcein-AM. Cell viability is assessed using stain Hoechst H-33342.UKN5_HCS_SBAD2_cell_viability is an assay component measured from the UKN5_HCS_SBAD2 assay. It is designed to make measurements of enzyme activity, a form of viability reporter, as detected with Fluorescence intensity signals by HCS Fluorescent Imaging.The assay endpoint UKN5_HCS_SBAD2_cell_viability was analyzed with bidirectional fitting relative to DMSO as the negative control and baseline of activity. Using a type of viability reporter, gain or loss-of-signal activity can be used to understand viability effects. To generalize the intended target to other relatable targets, this assay endpoint is annotated to the cell cycle intended target family, where the subfamily is viability. […]

Results filed as inconclusive are left out. The source made the active and inactive calls. How the source made its calls, unless noted: active means hit-call score of the fitted dose curve at least 0.9, where 1 is the maximum; inactive means score below 0.9.

`CC(=O)C(F)(F)C(F)(F)F`: the call in [1], in assay [2], in [3], in assay [4], in [5] and in [6] was inactive.

What is called AC50 is the midpoint of the concentration-response curve, whichever way the signal moves. Consider `N#CCC#N`, for which the AC50 in [7] is 48.8 µM (active); in assay [8] it was 58 µM (active).

`NC(=O)c1ccc(N)nc1`: the AC50 was 7.35 µM (active) in [1]; 4.53 µM (active) in [2]; 7.59 µM (active) in assay [3]; 7.69 µM (active) in [4]; 4.19 µM (active) in assay [5]; 6.23 µM (active) in [6]. For the same molecule, the concentration at half-maximal activity (AC50) in assay [9] is 6.05 µM (active).

For the molecule `Cc1ccccc1OP(=O)(Oc1ccccc1C)Oc1ccccc1C`, the molecule was called inactive in assay [1] and in [4]. Moreover, the AC50 in [2] was 18.7 µM (active); in assay [3], 21.4 µM (active); in [5], 20.3 µM (active); in assay [6], 19.4 µM (active); in [9] it was 20.2 µM (active).

Regarding `O=S(=O)(F)C(F)(F)C(F)(F)C(F)(F)C(F)(F)F`, the molecule was classed as inactive in [1], in assay [2], in assay [3], in assay [4], in [5] and in [6].

With `CC(C)[C@@H](Nc1ccc(C(F)(F)F)cc1Cl)C(=O)OC(C#N)c1cccc(Oc2ccccc2)c1` (stereo partly drawn), the result in [1], in assay [4] and in assay [5] was inactive. Further, the AC50 in assay [2] was 20.9 µM (active); in assay [3], 25.8 µM (active); in assay [6], 14.5 µM (active); in assay [9], 23.5 µM (active).

As for `CC(F)(F)CC(F)(F)F`, the molecule was classed as inactive in assay [1], in assay [2], in [3], in assay [4], in assay [5] and in assay [6].

Consider `CNC(=O)CSP(=O)(OC)OC`, for which the result in assay [1], in assay [2], in [3], in assay [4], in [5] and in [6] was inactive. In addition, the call in [9] was inactive. The concentration at half-maximal activity (AC50) in [10] was 20.9 µM (active).

As for `O=[N+]([O-])c1ccc(Cl)c([N+](=O)[O-])c1`, the AC50 is 30.3 µM (active) in [7] and 7.41 µM (active) in assay [8].

Consider `C=CCOC(F)(C(F)(F)F)C(F)(F)F`, for which the molecule was classed as inactive in [1], in [3], in assay [4], in [5] and in assay [6]. Further, the AC50 in [2] is 0.0255 µM (active).

With `FC(F)OCC(F)(F)C(F)(F)F`, the call in assay [1], in assay [2], in assay [3], in assay [4], in [5] and in assay [6] was inactive.

For the molecule `O=S1(=O)OC(c2cc(Br)c(O)c(Br)c2)(c2cc(Br)c(O)c(Br)c2)c2ccccc21`, the AC50 is 36.4 µM (active) in assay [7] and 13 µM (active) in assay [8].

Turning to `CCOCn1c(-c2ccc(Cl)cc2)c(C#N)c(Br)c1C(F)(F)F`, the AC50 in assay [1] is 7.36 µM (active); in assay [2], 8.42 µM (active); in assay [3], 6.23 µM (active); in [4], 1.64 µM (active); in assay [5] it was 6.48 µM (active); in assay [6], 10.8 µM (active). Moreover, the AC50 in assay [9] is 12.1 µM (active).

As to `CC(=Cc1ccccc1)[N+](=O)[O-]`, the AC50 was 41.8 µM (active) in assay [7] and 64.6 µM (active) in assay [8].

Take `CCCCCCCCCCCCc1cccc(S(=O)(=O)O)c1`: the values for the AC50 in assay [7] and in [8] were 90.4 µM (active) and 38.1 µM (active), respectively.

For the molecule `O=C1c2ccccc2C(=O)C1C(=O)C(c1ccccc1)c1ccc(Cl)cc1` (stereo not drawn), the half-maximal activity concentration (AC50) in [7] is 91.9 µM (active); in assay [8], 68.5 µM (active).

Consider `OC(Cc1ccccc1Cl)(Cn1[nH]cnc1=S)C1(Cl)CC1` (stereo not drawn), for which the AC50 was 24.4 µM (active) in assay [1]; 50 µM (active) in assay [2]; 33.6 µM (active) in assay [3]; 23.6 µM (active) in assay [5]; 82.3 µM (active) in [6]; 73.5 µM (active) in [9]. In addition, the molecule was called inactive in [4].

Turning to `Cc1cc(C(F)(C(F)(F)F)C(F)(F)F)ccc1NC(=O)c1cccc(I)c1C(=O)NC(C)(C)CS(C)(=O)=O`, the call in assay [1] and in [4] was inactive. In addition, the AC50 in [2] is 18 µM (active); in assay [3], 11.3 µM (active); in assay [5], 17.4 µM (active); in assay [6], 20.9 µM (active); in assay [9], 11.3 µM (active).

On to `C=CC(F)(C(F)(F)F)C(F)(F)C(F)(F)F` (stereo not drawn), for which the outcome in assay [1], in [2], in assay [3], in assay [4], in [5] and in [6] was inactive. The result in [9] was inactive.

Turning to `CC1(C)[C@H](C(=O)O[C@H](C#N)c2cccc(Oc3ccccc3)c2)[C@@H]1/C=C(\Cl)C(F)(F)F`, the AC50 is 1.35 µM (active) in assay [1]; 8.95 µM (active) in assay [2]; 12.9 µM (active) in [3]; 12.9 µM (active) in assay [5]; 3.67 µM (active) in [6]; 22.7 µM (active) in [9]. Moreover, the call in [4] was inactive.

Regarding `CS(=O)(=O)c1ccc(C(=O)C2C(=O)CCCC2=O)c(Cl)c1COCC(F)(F)F`, the outcome in assay [1], in [2], in assay [3], in [4], in assay [5] and in assay [6] was inactive.

`O=S1OC[C@@H]2[C@H](CO1)[C@]1(Cl)C(Cl)=C(Cl)[C@@]2(Cl)C1(Cl)Cl` (stereo partly drawn): the call in assay [10] was inactive.
